Screening data (PubChem)
Sm TGR block – qHTS Assay for the Inhibitors of Schistosoma Mansoni Peroxiredoxins; purified TGR, DTNB reduction, TNB absorbance 405 nm; Potency, µM (series often up to 114 µM), inactives show at the highest dose activity change, negative = inhibition, hits mostly inhibitors; Schistosoma mansoni thioredoxin glutathione reductase (TGR), Q962Y6; hit rate 3% among 360,000; also: nearly all actives have a fitted effect of over 60% in size
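First, TGR (20 nM dispensed) and NADPH were mixed with compound. Second, a 15 min room-temperature incubation followed. Third, further NADPH and then DTNB were added to start the reaction. Finally, TNB absorbance was monitored kinetically.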
AmpC no deterg – qHTS Inhibitors of AmpC Beta-Lactamase (assay without detergent). P00811. AmpC nitrocefin hydrolysis, absorbance 480 nm, 0.0001% Triton. Potency, µM (series often up to 57.1 µM), inactives show top-dose activity change, negative = inhibition, hits mostly inhibitors. hit rate 0.52% among 330,000;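 also: plate controls were no compound for no effect and no enzyme for full effect; nearly all actives have a fitted effect of over 20% in size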
Target sequence (P00811 whole entry, looked up): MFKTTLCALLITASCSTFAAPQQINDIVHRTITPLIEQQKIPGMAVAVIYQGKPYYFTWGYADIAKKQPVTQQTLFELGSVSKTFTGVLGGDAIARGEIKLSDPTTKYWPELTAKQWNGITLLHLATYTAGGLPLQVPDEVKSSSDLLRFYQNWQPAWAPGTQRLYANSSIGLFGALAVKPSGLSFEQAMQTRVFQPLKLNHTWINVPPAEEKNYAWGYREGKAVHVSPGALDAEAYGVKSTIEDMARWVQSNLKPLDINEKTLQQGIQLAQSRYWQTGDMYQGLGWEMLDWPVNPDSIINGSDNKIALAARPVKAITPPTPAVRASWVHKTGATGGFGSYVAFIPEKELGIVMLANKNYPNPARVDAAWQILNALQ
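20 mM phosphate pH 7.0 + 0.01% (detergent screen) or 0.0001% Triton X-100; 5.3 nM AmpC reagent; cpd preinc 15 min RT; nitrocefin (800 uM stock) to start; A480 q20 s × 4 min; Activity was normalised to no-enzyme and no-compound control wells.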
AmpC inh detg – qHTS Inhibitors of AmpC Beta-Lactamase (assay with detergent) | Potency, µM (titrated, usually from 114 µM), without a hit: at the top dose activity change, negative = inhibition, usual class: inhibitors | P00811 | AmpC hydrolysis of nitrocefin, absorbance 480 nm, 0.01% Triton | hit rate 0.041% among 370,000;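 also: 0% = no-compound wells and -100% = no-enzyme wells; nearly all actives have a fitted effect of over 25% in size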
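20 mM phosphate pH 7.0 + 0.01% (detergent screen) or 0.0001% Triton X-100; 5.3 nM AmpC reagent; cpd preinc 15 min RT; nitrocefin (800 uM stock) to start; A480 q20 s × 4 min; Activity was normalised to no-enzyme and no-compound control wells.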
Numbers without * were called inactive; ? = inconclusive; nt = not tested or not shown. A selection: hits, their analogues and other compounds. The true share with any hit is near 3.3%. Calls follow the shape of the dose curve; as a rule, active = well fitted curve in the direction sought with a large enough effect; inconclusive = small, poorly fitted or top-dose-only effect, or another doubt; inactive = no such curve, though single readings can be large; an effect the other way counts as inactive or inconclusive. Unless noted, % is scaled to controls: 0 for no effect and ±100 for the full control effect; potency is read from the fitted curve at half-maximal effect.

SMILES | Sm TGR block | AmpC no deterg | AmpC inh detg
COC(=O)c1ccc(NC(=O)NC(C)c2c(-n3cccc3)sc(C)c2C)cc1 (stereo not drawn) | 18.8% | nt | 16.4%
O=C(c1ccco1)N1CCN(C(=O)c2cccc3c2C(=O)N(Cc2cccnc2)C3)CC1 | -31.8% | 1.5% | -13.5%
O=C(CCNc1cccc(F)c1)c1cccc([N+](=O)[O-])c1 | 0.282µM* | -24.3% | 3.5%
CCOC(=O)c1cc2c(ccn2C)n1CC(=O)N1CCN(c2ccccc2)CC1 | -2.9% | 60.9% | 31.6µM*
Cc1ccc(/C=C2/C(=O)ON=C2c2ccccc2)o1 | 5.01µM* | -45.3% | -13.4%
O=C(c1ccccc1)N(Cc1cccc(Br)c1)C1CCS(=O)(=O)C1 (stereo not drawn) | 6.2% | 6.2% | 2.8%
COc1cc(OC)c(NC(=O)CSc2nccn2C)cc1Cl | 8.7% | nt | 2.0%
CS(=O)(=O)N1N=C(c2ccco2)CC1c1cccc([N+](=O)[O-])c1 (stereo not drawn) | 44.7µM* | -14.3% | -7.9%
CN(C)CCCN1C(=O)c2cccc3c([N+](=O)[O-])ccc(c23)C1=O | 28.2µM* | -0.4% | -3.3%
CCCOc1ccc(/C=C/C(=O)Nc2sc(C)c(C)c2C(=O)OCC)cc1OC | -2.1% | nt | -9.2%
CCOc1ccc(S(=O)(=O)NCCSCc2ccco2)cc1 | ? | -15.4% | 3.2%
CS(=O)(=O)N1N=C(c2cccs2)CC1c1ccccc1F (stereo not drawn) | 9.1% | -20.7% | 5.0%
CCCN1C(C(=O)c2ccccc2)=C(OC(=O)C(C)(C)C)c2ccccc2S1(=O)=O | 1.7% | nt | 16.1%
N#CCc1ccc(NC(=O)/C=C/c2ccc([N+](=O)[O-])o2)cc1 | 4.47µM* | -45.5% | -7.7%
CCOC(=O)c1ccc(NC(=O)CCc2nc3cccnc3n2Cc2cccs2)cc1 | -13.1% | nt | -3.3%
CCOc1ccccc1CN1CCNC(=O)C1CC(=O)N(C)CCC1CCOCC1 (stereo not drawn) | ? | 42.0% | ?
O=S(=O)(O)c1cc(O)c2c(O)c(N=Nc3cc(Cl)ccc3O)c(S(=O)(=O)O)cc2c1 | -31.4% | -34.2% | -8.9%
O=C(N/N=C/c1ccc([N+](=O)[O-])o1)c1cc(-c2ccc(-c3ccccc3)cc2)nc2ccccc12 | ? | ? | 1.9%
CC(C)(C)C1CCc2c(sc(NC(=O)Cn3nnc(-c4cccc(C(F)(F)F)c4)n3)c2C#N)C1 (stereo not drawn) | -6.4% | nt | -11.1%
CCCOC(=O)CSc1nnc(-c2ccccc2)o1 | 17.6% | nt | 2.1%
COc1ccc(S(=O)(=O)NCC(c2cccs2)S(=O)(=O)c2ccc(C)cc2)cc1F (stereo not drawn) | ? | nt | -0.2%
COc1ccc(S(=O)(=O)NCCSCc2ccco2)cc1 | 25.1µM* | -41.4% | -9.6%
CCOc1ccc(NC(=O)Cn2nc(SC)c(S(=O)(=O)c3ccccc3)c2N)cc1 | 2.9% | nt | -0.4%
O=C(O)c1ccc(S(=O)(=O)c2ccccc2C(=O)O)c([N+](=O)[O-])c1 | 6.5% | -32.3% | 5.7%
CNC(=S)NNC(=O)c1ccccc1Br | -1.2% | -8.1% | ?
SMILES | Sm TGR block | AmpC no deterg | AmpC inh detg
CC(NC(=O)C1CCCN(S(=O)(=O)c2cccs2)C1)c1ccccc1 (stereo not drawn) | 2.0% | 3.16µM* | -2.7%
O=C(/C=C/c1ccco1)Nc1cccnc1 | nt | 10.8% | 1.0%
CN1CC=C(/C=C/c2ccc(-c3ccccc3)cc2)CC1 | -34.4% | 99.8% | -12.1%
O=c1oc2c(CN3CCOCC3)c(O)c(Cl)cc2c2c1CCCC2 | 44.7µM* | -13.3% | ?
COc1ccc(NC(=O)c2ccc(-c3ccccc3Cl)o2)cc1 | -13.0% | -8.3% | -14.7%
NC(=O)c1ccccc1NC(=O)Cn1nc(Cc2cccnc2)c2ccccc2c1=O | -12.0% | nt | 4.6%
O=C1CN(C(=O)COc2ccc(Cl)cc2Cl)C(c2ccc(F)cc2)c2cc(F)ccc2N1 (stereo not drawn) | -10.2% | nt | -7.2%
Cc1ccc(N2C(=O)CC(Nc3ccc(Cl)c(S(=O)(=O)N(C)C)c3)C2=O)c(C)c1 (stereo not drawn) | 31.6µM* | 28.2µM* | -0.8%
COc1cc2c(cc1OC)C1=C(C#N)COCN1CC2 | 20µM* | -0.1% | -8.8%
O=C(Nc1ccc(F)cc1)c1ccc(-n2cnnc2)cc1 | 5.4% | nt | 11.2%
Cc1ccc(-c2cc(-c3coc4ccc(Cl)cc4c3=O)c3c(n2)-c2ccccc2OC3)cc1 | 0.8% | nt | 0.4%
